Experimental data reported in PubChem BioAssay (NCATS).
Records with an inconclusive call do not appear. Entries that show only a call come without a potency. The source made the active and inactive calls. Calls follow the shape of the dose curve; as a rule, active = well fitted inhibition curve with a large enough effect; inconclusive = small, poorly fitted or top-dose-only effect; inactive = flat fitted curve, though single readings scatter.

Assay: BET inhibitor-based combinations targeting novel dependencies in MECOM-rearranged (r) AML: AML-191 cell line (AID 2202236; also: nearly all actives have a fitted effect of over 35% in size; also: potency is read from the fitted curve at half-maximal effect)
Conditions: AML-191 viability, CellTiter-Glo luminescence, 48 h; series mostly up to 46 µM
How it was run: (§1)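 Viability of cells (500 per well) is scored by luminescent CellTiter-Glo at 48 hr post-dosing. Eleven-point titrations are normalized to DMSO and empty controls and reduced to AUC values.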

| SMILES | Potency |
| --- | --- |
| Clc1ccc(C(c2ccccc2Cl)C(Cl)Cl)cc1 (configuration not stated) | inactive |
| O=C(O)C1CCCN(CCC=C(c2ccccc2)c2ccccc2)C1 (configuration not stated) | inactive |
| COc1cc(SC)ccc1C(=O)N1CCC(Cc2ccccc2)CC1 | inactive |
| CC(C)NCC(O)c1ccc(O)c(O)c1 (configuration not stated) | inactive |
| COc1ccccc1OCC(O)CN1CCN(CC(=O)Nc2c(C)cccc2C)CC1 (configuration not stated) | inactive |
| Oc1cc(O)cc(/C=C/c2ccc(O)c(O)c2)c1 | 16.6 µM (active) |

Assay: BET inhibitor-based combinations targeting novel dependencies in MECOM-rearranged (r) AML: AML-194 cell line (AID 2202237; also: nearly all actives have a fitted effect of over 40% in size)
Conditions: AML-194 (MECOM-r AML) viability, CellTiter-Glo, 48 h; series mostly up to 46 µM
How it was run: as §1

| SMILES | Potency |
| --- | --- |
| Clc1ccc(C(c2ccccc2Cl)C(Cl)Cl)cc1 (configuration not stated) | inactive |
| O=C(O)C1CCCN(CCC=C(c2ccccc2)c2ccccc2)C1 (configuration not stated) | inactive |
| COc1cc(SC)ccc1C(=O)N1CCC(Cc2ccccc2)CC1 | inactive |
| CC(C)NCC(O)c1ccc(O)c(O)c1 (configuration not stated) | inactive |
| COc1ccccc1OCC(O)CN1CCN(CC(=O)Nc2c(C)cccc2C)CC1 (configuration not stated) | inactive |
| CNC[C@H](O)c1cccc(O)c1 | inactive |
